Source: PubChem BioAssay (several laboratories)
PostGolgi yeast = growth inhibition of a yeast mutant, post-Golgi transport screen; 98,000 compounds, 0.9% hits; AID 739; post-Golgi transport phenotypic cell assay; inhibition, % at 10 µM;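 note: yeast cells grown in 1536-well plates; yeast grown about 18 h at 30C before absorbance read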
PTK2B oligo ant = blocks oligomerization of human Pyk2 in cells. z-score (the deposit names both 25 µM and 10 µM). Q293 cells, Pyk2 FERM NanoBiT luminescence; active compounds read low. Q14289. AID 1347419. 99,000 compounds, 0.83% hits;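 active = Z-score of -3 or lower, scaled per plate to the spread of control and sample wells; inactive = z-score above -3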;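 note: negative z-score means lost luminescence so less FERM oligomerization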
Cav3 T inh = blocks human Cav3.2 T-type calcium channel | B-score at 10 µM | 100,000 compounds, 4% hits | Cav3.2-expressing cells, Fluo-4 calcium fluorescence FDSS; active compounds read low | O95180;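 active = single-dose well whose peak fluorescence ratio is a statistical outlier from its plate by either plate-standardised score or position-corrected B-score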
PostGolgi ctrl = growth of the yeast control strain, post-Golgi counter-screen | efflux-deficient yeast background strain, growth absorbance A615, 16 h | 98,000 compounds, 5% hits | AID 738 | inhibition, % at 10 µM
A number is an active result; i = inactive; nt = no result shown. Only some compounds are listed: those with a hit (about 8% of all), similar ones and a draw of the others. Cut-off read from the data, not from the text of the source, unless noted: active = inhibition above about 30%; inactive = the rest.

SMILES | PostGolgi yeast | PTK2B oligo ant | Cav3 T inh | PostGolgi ctrl
C=CCn1c(=O)c2c3c(sc2n2c(Nc4ccc(OC)cc4)nnc12)CCCC3 | i | i | i | 33
CN=C(Nc1ccc(C(=O)OC)cc1)SC1CC(=O)N(c2ccccc2F)C1=O (stereo not given) | i | i | i | i
CCOC(=O)c1c(C)n(C)c2ccc(OC)c(NC(=O)CCN3CCSCC3)c12 | i | i | i | i
COc1ccc(N2C(=O)CSC23C(=O)N2c4c(cccc43)C(C)=CC2(C)C)cc1 (stereo not given) | i | i | i | 32
CCOCCCNC(=O)c1cn(C)c2ccc(S(=O)(=O)N(C)C3CCCCC3)cc2c1=O | i | nt | nt | i
CC1(C)CC(=O)C2=C(C1)OC(N)=C(C#N)C21C(=O)N(CN2CCOCC2)c2ccccc21 (stereo not given) | i | i | i | i
O=C(c1ccc(COc2ccc(Cl)cc2)o1)N1CCN(Cc2ccc3c(c2)OCO3)CC1 | nt | i | i | 52
O=C(Nc1ccc2c(c1)OCO2)N1CCN(C(=O)C2CCCO2)CC1 (stereo not given) | i | i | i | i
COc1ccccc1NC(=O)N(Cc1ccccc1)c1ccccn1 | i | i | i | 45
COc1ccc(C2(CNC(=O)Cc3ccccc3)CCCC2)cc1OC | i | i | i | i
CCN(CCNC(=O)C1CCN(S(C)(=O)=O)CC1)c1ccccc1 | i | i | i | i
CCN(CC)c1ccc(NC(=O)CN2CCN(CC(=O)Nc3ccccc3F)CC2)cc1 | i | i | i | i
CCc1ccc(CNC(=O)C(=O)NCCc2ccc(OC)c(OC)c2)cc1 | nt | i | -5.3 | nt
CCOc1c(Br)cc(C2NS(=O)(=O)N=C3CCCCCN32)cc1OC (stereo not given) | i | i | i | i
O=C(c1ccco1)N1CCN(C(=O)c2nn3cccnc3c2Cl)CC1 | i | i | i | i
COc1ccc(-c2nc(NC(=O)C3CCN(c4nc5ccccc5o4)CC3)sc2C)cc1 | i | i | i | i
Cc1c(C(=O)NC2CCCc3ccccc32)oc2ccccc12 (stereo not given) | i | i | -4.57 | i
COc1ccc(C(=O)COC(=O)CCn2nnc(-c3cccs3)n2)cc1 | i | i | nt | i
CCn1c(=O)c2c(O)cc(=O)oc2c2ccccc21 | 32 | i | i | i
CCOC(=O)c1c(C)oc2c1c1c(c3ccccc32)OCN(Cc2cccnc2)C1 | i | i | nt | 35
Cc1nc2ccccc2cc1OCc1ccc(Cl)cc1 | i | i | i | 36
Cc1cc(C)c2c(-n3cccc3)c(C(=O)NNS(=O)(=O)c3ccc(Cl)cc3)sc2n1 | i | i | -5.1 | i
O=C(CN1CCN(S(=O)(=O)c2ccc(Br)cc2)CC1)Nc1ccccc1F | i | i | i | 54
CCOc1cc(S(=O)(=O)N2CC=C(c3ccc(F)cc3)CC2)c(OCC)cc1-n1cnnn1 | i | i | i | 101
COc1ccc(C=NCCCN2CCOCC2)cc1 | i | i | i | i
SMILES | PostGolgi yeast | PTK2B oligo ant | Cav3 T inh | PostGolgi ctrl
C#CC[N+](C)(C)C(C#Cc1ccccc1)CC=C (stereo not given) | i | i | i | i
COCn1c(COc2ccc3ccccc3c2)nc2ccccc21 | nt | i | -5.3 | nt
CCOc1ccc(NC(=O)c2cccc3c2C(=O)N(CCOC)C3)cc1 | i | i | i | 31
COCCCn1c(N)c(-c2nc3ccccc3n2C)c2nc3ccccc3nc21 | i | i | i | 73
CC1CCC(C(=O)NC(C(=O)N2CCc3ccccc3C2)C(C)C)CC1 (stereo not given) | i | i | -5.4 | i
COc1ccccc1-c1cn(S(=O)(=O)c2ccc(F)cc2)nc1N | i | i | i | i
COc1ccc(S(=O)(=O)N2CCC(C(=O)N3CCCCC3)CC2)cc1Cl | i | i | i | i
CN(C)c1oc(-c2ccccc2Cl)nc1P(=O)(c1ccccc1)c1ccccc1 | 31 | i | -7.3 | i
Cc1ccc(N2C(=O)CC(Sc3nc4ccccc4o3)C2=O)cc1Cl (stereo not given) | i | i | i | 39
O=C(COC(=O)c1ccccc1Nc1ccc(SC(F)F)cc1)NCc1ccco1 | i | i | i | 32.3
CCCC1(c2ccccc2)NC(=O)N(CCN2C(=O)c3ccccc3C2=O)C1=O (stereo not given) | i | i | i | i
COc1ccc(N2CCN(C(c3cccs3)C(C)NS(=O)(=O)c3ccccc3)CC2)cc1 (stereo not given) | i | i | nt | 39.0
O=C(Nc1ccc(O)c(-c2nc3ccccc3o2)c1)C1(c2ccccc2)CCCC1 | i | i | i | i
COCCn1c(=O)[nH]c2cc(C(=O)NCCc3ccc(OC)c(OC)c3)ccc2c1=O | i | i | i | 34
COC(=O)c1ccccc1NC(=O)c1cccc(NC(=O)c2ccc(Br)o2)c1C | i | i | -5 | i
OCCN(CCO)CC(O)Cn1c2ccccc2c2ccccc21 (stereo not given) | i | i | i | i
CC(C)(C)C1=C(C#N)C(c2cc3c(cc2Br)OCO3)C(C#N)=C(N)O1 (stereo not given) | nt | i | i | nt
O=C(/C=C/c1cccc([N+](=O)[O-])c1)NCCSc1ccccc1 | i | i | -3.7 | i
CCNCCNC(=O)c1c(O)c2ccccc2n(CC)c1=O | i | i | i | 41
COc1ccc(CNC(=O)COC(=O)C2=COCCO2)cc1 | 37 | i | i | i
CCOc1ccc(/C(O)=C2/C(=O)C(=O)N(c3nc(C)c(C)s3)C2c2ccco2)cc1 (stereo not given) | i | i | -5.7 | i
O=C(CN(Cc1ccccc1)S(=O)(=O)c1ccccc1)NC1CC1 | nt | i | i | nt
O=C(Nc1nnc(COc2ccccc2)s1)c1ccco1 | i | i | i | i
Cc1ccc(S(=O)(=O)Nc2ccc3nc(C)sc3c2)cc1 | i | i | i | i
Cn1nc(C(F)(F)F)c2cc(NC(=O)OCc3ccc(C(C)(C)C)cc3)sc21 | i | i | i | 38
SMILES | PostGolgi yeast | PTK2B oligo ant | Cav3 T inh | PostGolgi ctrl
O=S(=O)(c1ccc(Br)cc1)N1CCN(c2ccc3nnc(-c4ccccc4)n3n2)CC1 | i | nt | i | 56
O=C(NC1CCCC1)C(c1ccsc1)N(Cc1ccccc1)C(=O)Cc1cccs1 (stereo not given) | i | i | nt | i
COc1ccc2[nH]c(=O)c(C(c3nnnn3CC3CCCO3)N3CCc4ccccc4C3)cc2c1 (stereo not given) | i | i | i | 37.6
O=C(Nc1cc(Cl)cc(Cl)c1)c1ccc(Cn2c(=O)[nH]c3ccsc3c2=O)cc1 | nt | nt | i | nt
O=S(=O)(N/N=C1/CC(c2ccccc2)Oc2ccccc21)c1ccc(Br)cc1 (stereo not given) | i | i | nt | 38
COc1ccc(CN(C(=O)c2ccc3c(c2)OCCO3)C(C(=O)NC2CCCCC2)c2ccc3ncccc3c2)cc1 (stereo not given) | i | i | i | i
COc1ccc(-n2c(Cc3cccn3C)nnc2SCC(=O)Nc2ccc(C)cc2)cc1 | i | nt | -7.9 | i
COCCNC(=O)c1cn(C)c2ccc(S(=O)(=O)N(C)C3CCCCC3)cc2c1=O | i | nt | i | 30
O=C(NC1CCCCC1)C(c1ccc2ncccc2c1)N(Cc1ccc2c(c1)OCO2)C(=O)c1cccs1 (stereo not given) | i | -3.6 | i | i
C=CCN(C(=O)CCC(=O)O)C1CC(=O)N(c2ccc(OCCC)cc2)C1=O (stereo not given) | i | i | i | 34
CC12CCC(C(=O)N(Cc3ccccc3)Cc3ccccc3)(OC1=O)C2(C)C (stereo not given) | i | i | i | 38.1
CC(=O)Nc1ccc(S(=O)(=O)Nc2cccc(-c3nc4ccccc4o3)c2)cc1 | i | i | i | i
CCOc1cc(NC(=S)Nc2ccccc2OC)c(OCC)cc1NC(=O)c1ccccc1C | i | i | i | i
CC(C)C[C@H](NC(=O)c1nc[nH]c1C(=O)N1CCc2ccccc2C1)C(=O)OC(C)(C)C | nt | nt | i | nt
c1cncc(-c2nc(-c3ccco3)cs2)c1 | i | i | i | i
